The text below walks through data of PubChem BioAssay (Tox21).

SMILES strings stand for the structures. The source made the active and inactive calls. The call rests on the fitted dose curve; in most records, active means well fitted curve in the direction sought with a large enough effect in the repeat runs; inconclusive means weak or mixed curves; inactive means flat fitted curve, though single readings scatter.

One test in a line: qHTS assay to test for compound auto fluorescence at 460 nm (blue) in HepG2 cell free culture (AID 720685). To be noted: Cell-free culture medium, blue autofluorescence 405/460 nm; series mostly up to 91.3 µM. The method, boiled down:
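Cell-free plates of MEM plus 10% FBS received 23 nL compound or DMSO vehicle; blue-channel (405/460 nm) intensity scored against triamterene as reference fluorophore.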
(In general: Quantitative high-throughput screening tests each substance at several concentrations.)
`CS/C(C)=N/OC(=O)N(C)SN(C)C(=O)O/N=C(\C)SC`: the molecule was called inactive.
Same read-out and setting: next, `[CH3][Sn]([CH3])([Cl])[Cl]`: “inactive”; `O=C=Nc1ccc(Cl)cc1`: “inactive”; `CCOP(=S)(OCC)SCn1nnc2ccccc2c1=O`: “inactive”.
Still for that read-out and setting: the result for `COP(=S)(Oc1cc(Cl)c(Br)cc1Cl)c1ccccc1` (stereo not given) reads “inactive”; that for `CC(C)(C)c1cc([N+](=O)[O-])cc([N+](=O)[O-])c1O`, “inactive”; that for `CCCCC(O)(Cn1cncn1)c1ccc(Cl)cc1Cl` (stereo not given), “inactive”.
The same measure, in the same setting: next, `Clc1cccc2ccccc12`: “inactive”; `Cl/C=C\C[N+]12CN3CN(CN(C3)C1)C2`: “inactive”.
Turning to `Clc1cc(C(Cl)(Cl)Cl)cnc1Cl`, the result was inactive.
The same measure, in the same setting: the result for `O=C1C(=O)c2cccc3cccc1c23` reads “inactive”; that for `CC1(C)CCC(Cc2ccc(Cl)cc2)C1(O)Cn1cncn1` (stereo not given), “inactive”.
On the same count and under the same terms, next, `CO/N=C(/C(=O)OC)c1ccccc1COc1ccccc1C`: “inactive”.
For `O=C(NC(=O)c1c(F)cccc1F)Nc1ccc(OC(F)(F)C(F)OC(F)(F)F)c(Cl)c1` (stereo not given), the molecule was classed as inactive.
Still for that read-out and setting: the result for `O=C1c2ccccc2C(=O)C1C(=O)C(c1ccccc1)c1ccccc1` reads “inactive”; that for `O=C1CN=C(c2ccccc2)c2cc(Cl)ccc2N1CC1CC1`, “inactive”.
On the same count and under the same terms, next, `OC(c1ccc(Cl)cc1)(c1ccc(Cl)cc1)c1cccnc1`: “inactive”; `BrCC(Br)C1CCC(Br)C(Br)C1` (stereo not given): “inactive”.
Same read-out and setting: the result for `CC(C)O.CC(C)O.OCCN(CCO)CCO.OCCN(CCO)CCO.[Ti]` reads “inactive”; that for `Cc1c(F)c(F)c(COC(=O)C2C(/C=C(\Cl)C(F)(F)F)C2(C)C)c(F)c1F` (stereo not given), “inactive”; that for `COC(=O)C(Br)CBr` (stereo not given), “inactive”.
On to `CCOP(=S)(Oc1ccc([N+](=O)[O-])cc1)c1ccccc1` (stereo not given), for which the call was inactive.
The same measure, in the same setting: the result for `O=[N+]([O-])C(Br)(CO)CO` reads “inactive”; that for `O=C(O)C(F)(F)C(F)(F)C(F)(F)C(F)(F)C(F)(F)C(F)(F)C(F)(F)C(F)(F)C(F)(F)F`, “inactive”.
For the molecule `NS(=O)(=O)C(F)(F)C(F)(F)C(F)(F)C(F)(F)C(F)(F)C(F)(F)C(F)(F)C(F)(F)F`, the result was inactive.
Take `C/C(=C\c1ccccc1)[N+](=O)[O-]`: the result was inactive.
Still for that read-out and setting: the result for `COCCOCCO` reads “inactive”; that for `Clc1cccc(SC2CCNCC2)n1`, “inactive”.
The same measure, in the same setting: the result for `CC(C)(C)C(O)C(Oc1ccc(Cl)cc1)n1cncn1` (stereo not given) reads “inactive”; that for `O=C(Nc1ccccc1)Nc1ccnc(Cl)c1`, “inactive”.
The same measure, in the same setting: next, `O=[N+]([O-])c1cc(C(F)(F)F)cc([N+](=O)[O-])c1Cl`: “inactive”.
Turning to `C=CC(=O)OCC(C)O` (stereo not given), the molecule was called inactive.
Turning to `O=C(O)CC(Cl)C(=O)O` (stereo not given), the result was inactive.
Still for that read-out and setting: next, `C=CCN1CC[C@]23c4c5ccc(O)c4O[C@H]2C(=O)CC[C@@]3(O)[C@H]1C5`: “inactive”; `O=C(O)C1(c2ccc3c(c2)OC[C@H](Cc2ccc(-c4ccccc4)cc2)[C@H]3O)CCCC1`: “inactive”.

A further test is described as follows: qHTS assay to test for compound auto fluorescence at 535 nm (green) in HepG2 cell free culture (AID 720686). To be noted: Cell-free medium, green autofluorescence 485/535 nm; series mostly up to 91.3 µM.
As for `CS/C(C)=N/OC(=O)N(C)SN(C)C(=O)O/N=C(\C)SC`, the outcome was inactive.
With `[CH3][Sn]([CH3])([Cl])[Cl]`, the outcome was inactive.
The same measure, in the same setting: the result for `O=C=Nc1ccc(Cl)cc1` reads “inactive”; that for `CCOP(=S)(OCC)SCn1nnc2ccccc2c1=O`, “inactive”; that for `COP(=S)(Oc1cc(Cl)c(Br)cc1Cl)c1ccccc1` (stereo not given), “inactive”.
Same read-out and setting: next, `CC(C)(C)c1cc([N+](=O)[O-])cc([N+](=O)[O-])c1O`: “inactive”; `CCCCC(O)(Cn1cncn1)c1ccc(Cl)cc1Cl` (stereo not given): “inactive”; `Clc1cccc2ccccc12`: “inactive”.
Same read-out and setting: the result for `Cl/C=C\C[N+]12CN3CN(CN(C3)C1)C2` reads “inactive”; that for `Clc1cc(C(Cl)(Cl)Cl)cnc1Cl`, “inactive”.
On to `O=C1C(=O)c2cccc3cccc1c23`, for which the call was inactive.
On the same count and under the same terms, the result for `CC1(C)CCC(Cc2ccc(Cl)cc2)C1(O)Cn1cncn1` (stereo not given) reads “inactive”; that for `CO/N=C(/C(=O)OC)c1ccccc1COc1ccccc1C`, “inactive”.
On the same count and under the same terms, the result for `O=C(NC(=O)c1c(F)cccc1F)Nc1ccc(OC(F)(F)C(F)OC(F)(F)F)c(Cl)c1` (stereo not given) reads “inactive”.
On the same count and under the same terms, the result for `O=C1c2ccccc2C(=O)C1C(=O)C(c1ccccc1)c1ccccc1` reads “inactive”; that for `O=C1CN=C(c2ccccc2)c2cc(Cl)ccc2N1CC1CC1`, “inactive”; that for `OC(c1ccc(Cl)cc1)(c1ccc(Cl)cc1)c1cccnc1`, “inactive”.
For `BrCC(Br)C1CCC(Br)C(Br)C1` (stereo not given), the call was inactive.
Still for that read-out and setting: next, `CC(C)O.CC(C)O.OCCN(CCO)CCO.OCCN(CCO)CCO.[Ti]`: “inactive”.
On the same count and under the same terms, next, `Cc1c(F)c(F)c(COC(=O)C2C(/C=C(\Cl)C(F)(F)F)C2(C)C)c(F)c1F` (stereo not given): “inactive”; `COC(=O)C(Br)CBr` (stereo not given): “inactive”; `CCOP(=S)(Oc1ccc([N+](=O)[O-])cc1)c1ccccc1` (stereo not given): “inactive”.
Still for that read-out and setting: next, `O=[N+]([O-])C(Br)(CO)CO`: “inactive”.
In the case of `O=C(O)C(F)(F)C(F)(F)C(F)(F)C(F)(F)C(F)(F)C(F)(F)C(F)(F)C(F)(F)C(F)(F)F`, the molecule was called inactive.
As for `NS(=O)(=O)C(F)(F)C(F)(F)C(F)(F)C(F)(F)C(F)(F)C(F)(F)C(F)(F)C(F)(F)F`, the result was inactive.
The same measure, in the same setting: next, `C/C(=C\c1ccccc1)[N+](=O)[O-]`: “inactive”.
The same measure, in the same setting: next, `COCCOCCO`: “inactive”.
Still for that read-out and setting: the result for `Clc1cccc(SC2CCNCC2)n1` reads “inactive”.
Regarding `CC(C)(C)C(O)C(Oc1ccc(Cl)cc1)n1cncn1` (stereo not given), the molecule was classed as inactive.
The same measure, in the same setting: the result for `O=C(Nc1ccccc1)Nc1ccnc(Cl)c1` reads “inactive”; that for `O=[N+]([O-])c1cc(C(F)(F)F)cc([N+](=O)[O-])c1Cl`, “inactive”.
For the molecule `C=CC(=O)OCC(C)O` (stereo not given), the molecule was called inactive.
The same measure, in the same setting: the result for `O=C(O)CC(Cl)C(=O)O` (stereo not given) reads “inactive”; that for `C=CCN1CC[C@]23c4c5ccc(O)c4O[C@H]2C(=O)CC[C@@]3(O)[C@H]1C5`, “inactive”; that for `O=C(O)C1(c2ccc3c(c2)OC[C@H](Cc2ccc(-c4ccccc4)cc2)[C@H]3O)CCCC1`, “inactive”.
